Assay outcomes (PubChem BioAssay)
CCHF vOTU inh: CCHFV vOTU protease inhibition; Pep-AMC fluorescence; inhibition, % at 11.5 µM; 370,000 compounds, 0.55% hits; AID 651958; in the data active means inhibition above about 30%; further: 0% = vehicle wells with enzyme and 100% = no enzyme wells
3CLpro inhibitor: SARS-CoV 3CLpro protease inhibition | P0C6X7 | recombinant SARS-CoV 3CLpro, quenched FRET peptide cleavage | inhibition, % at 6 µM | 290,000 compounds, 0.14% hits; in the data active means inhibition above about 12%
PrPC surface inh: reduces human prion protein on the cell surface. P04156. cell surface PrPC, TR-FRET read-out. inhibition, % at 13.8 µM. 370,000 compounds, 0.43% hits; in the data active means inhibition above about 24%; further: 0% = median of the test wells and 100% = reference compound wells
PrP 5UTR inh: inhibition of PrP 5' UTR reporter expression. cell-based PrP 5' UTR mRNA reporter, plate reader. inhibition, % (test concentration not listed). 340,000 compounds, 0.35% hits. AID 488862; in the data active means inhibition above about 52%; further: 0 = median of the neutral control wells
PrPC TRFRET cf: cell surface PrPC inhibition, TR-FRET confirmation. shares compounds with PrPC surface inh. cell surface PrPC level. inhibition, % at 13.8 µM. 1,500 compounds, 65% hits. AID 743200; in the data active means inhibition above about 25%
LD9 cytotox: counter-screen for PrPc inhibitors: cytotoxicity in LD9 cells; shares compounds with PrPC surface inh; luminescence viability; inhibition, % at 13.8 µM; 1,500 compounds, 29% hits; in the data active means inhibition above about 9.5%
* marks the source's active call; other numbers are inactive results; x = no result given. Rows were chosen to be rich in hits. Some 1.3% of all compounds tested hit in one or more screens of this group.

SMILES	CCHF vOTU inh	3CLpro inhibitor	PrPC surface inh	PrP 5UTR inh	PrPC TRFRET cf	LD9 cytotox
COC(=O)C1=C(C)N(Cc2ccccc2C(F)(F)F)C(=NCc2ccc(C(F)(F)F)cc2)NC1c1cccc(C(F)(F)F)c1 (stereo unspecified)	19	x	1	x	x	x
CC(=O)Nc1ccc(C(=O)Nc2nc(-c3ccccn3)cs2)cc1	-12	-5	2	-15	x	x
COc1ccc(CCNc2nc(C)nc3c2nnn3Cc2ccccc2)cc1OC	10	3	-3	-1	x	x
Cc1ccc2nc(SC(C)C(=O)N3CCCC3)[nH]c2c1 (stereo unspecified)	7	3	0	-34	x	x
Cc1cc(C)c(O)c(C(=O)CC2CC(=O)NC(=O)C2)c1	2	x	71*	x	66*	34*
O=S(=O)(Nc1ccc(Cc2ccncc2)cc1)c1ccc(Cl)cc1	-16	7	40*	-16	38*	-1
CO[C@H]([C@H](C)/C=C/N(C)C=O)[C@@H](C)C(=O)CC[C@H](C)[C@H](O)[C@H](C)[C@H]1OC(=O)/C=C/C(C)=C/C[C@H](O)C[C@@H]2C=CC[C@@H](C[C@H](OC)[C@@H](CO)[C@@H](OC)C[C@@H](OC)[C@@H]1C)O2	x	x	38*	x	34*	24*
CCSCCOC(=O)C1=C(C)N(C)C(=O)NC1c1cc(OC)ccc1OC (stereo unspecified)	17	-7	43*	-2	30*	-3
OCC1CCCCN1C(=S)Nc1ccc(Cl)cc1Cl (stereo unspecified)	-8	-1	6	-32	x	x
Cc1ccc(NS(=O)(=O)c2ccc(Cl)c(C(=O)Nc3ccccc3-c3nc4ccccc4[nH]3)c2)cc1C	-14	2	26*	-2	17	-3
COc1ccc(-n2c(-c3ccc(Br)cc3)c[n+]3c2CCc2ccccc2-3)cc1	-4	-4	15	-15	x	x
COc1cccc(C(=O)NCc2ccc3c(c2)cc(C)n3C)c1	1	-5	46*	-29	49*	0
O=C(NC1CCCCN(Cc2cccc(C(F)(F)F)c2)C1=O)c1ccc(COc2ccccc2)cc1 (stereo unspecified)	2	x	26*	x	25*	5
COc1ccc(/C=C2/C(=N)N3N=C(CC(=O)N4CCCC4)SC3=NC2=O)cc1	5	-1	-4	-3	x	x
O=C(CCc1c[nH]c2ccccc12)NCc1cccc(Cl)c1	12	5	-1	-11	x	x
C(=Cc1c[nH]c2ccccc12)c1nccc2ccccc12	-14	x	0	-41	x	x
O=C(NCc1ccc2c(c1)OCO2)c1ccc(CS(=O)(=O)c2ccc(Br)cc2)o1	9	-2	3	-7	x	x
Cc1sc2ncnc(Sc3ccccc3C(=O)Nc3ccc(Br)cc3)c2c1C	12	2	25*	-25	31*	-3
COc1cc(CNC(C)c2ccccc2)cc(Br)c1OCc1ccccc1 (stereo unspecified)	8	-1	9	-5	x	x
O=C(O)c1cc(S(=O)(=O)N2CCCCC2)ccc1N1CCCCC1	-2	x	10	-16	x	x
CCOC(=O)CNC(=O)CSc1nc2c(C)cccc2cc1CC	5	3	71*	-21	107*	-2
COc1ccc2c(c1)C(=O)N(c1ccccc1OC)C(=O)C2	6	-2	-8	-12	x	x
c1ccc(-c2ccc(CNc3nc(-c4ccccn4)nnc3-c3ccccc3)cc2)cc1	x	x	29*	x	37*	28*
CC(Sc1ccccn1)C(=O)Nc1ccc2c(c1)OCCO2 (stereo unspecified)	12	x	6	-17	x	x
CCN(CC)C(=O)CSc1nc(O)c(Cc2ccccc2)c(=O)n1-c1ccccc1	12	1	60*	-15	53*	-7
SMILES	CCHF vOTU inh	3CLpro inhibitor	PrPC surface inh	PrP 5UTR inh	PrPC TRFRET cf	LD9 cytotox
CCOCc1c(C(=O)Nc2ccc3nc(N4CCOCC4)sc3c2)oc2ccccc12	15	x	33*	-20	16	6
COc1cc(/C=N/NC(=O)c2ccc(CN(C)S(=O)(=O)c3ccc(C)cc3)cc2)ccc1O	6	-4	28*	-11	13	-1
Cc1nc(SCC(=O)NNC(=O)c2ccc(F)cc2)c2ccccc2n1	-1	x	82*	-30	100*	-6
COc1ccc(S(=O)(=O)Nc2ccc(O)c(Sc3ncn[nH]3)c2)cc1	-16	-2	-8	-13	x	x
CCCN1C(=O)c2[nH]nc(-c3cc(Cl)c(C)cc3O)c2C1c1ccc(O)c(OC)c1 (stereo unspecified)	21	2	26*	-10	10	-7
COc1cccc(N2CCN(c3nc(-c4ccccc4C)cc(=O)[nH]3)CC2)c1	-3	2	31*	-3	33*	14*
COc1ccc(/C=N/Nc2ncnc3c2[nH]c2ccc(C)cc23)c(OC)c1OC	-4	-1	0	-1	x	x
O=C(COc1ccc2ccccc2c1Br)Nc1ccncc1	15	-7	60*	-22	69*	8
